# Measured values as given in PubChem BioAssay (EPA / NIEHS).
# Activity calls are given as the source filed them. The calls were made as follows, unless noted: active = hit-call score of the fitted dose curve at least 0.9, where 1 is the maximum; inconclusive = response in the unintended direction; inactive = score below 0.9.
# System: SRY-box transcription factor 17 (SOX17) Protein Expression, Deisenroth Lab, SOX17 (gene 64321)
# Assay: CCTE_Deisenroth_DEVTOX-GLR_legacy_Sox17: (Legacy) CCTE's DevTox GLR-Endo Assay Evaluation of SRY-box transcription factor 17 (SOX17) Protein Expression, Deisenroth Lab (AID 2284341; active = hit-call score of the fitted dose curve at least 0.9, where 1 is the maximum; inactive = score below 0.9)
# Details: actives raise or lower the signal
# Outline: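 RUES2-GLR human pluripotent cells, seeded 24 h, then differentiated 48 h in defined media with two chemical exposures 24 h apart (1 nM - 200 uM, 10 points). Sox17+ fraction from high-content fluorescence imaging; bidirectional fit versus 0.2% DMSO.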
row,SMILES,outcome
1,Cc1cn([C@H]2C=C[C@@H](CO)O2)c(=O)[nH]c1=O,inactive
2,CC(=O)CC(c1ccccc1)c1c(O)c2ccccc2oc1=O (centres undefined),inactive
3,O=C1NC(=O)C(c2ccccc2)(c2ccccc2)N1,inactive
4,O=C(O)c1cccnc1,inactive

# System: SERPINA7 (gene 6906)
# Assay: CCTE_GLTED_hTBG: CCTE's human Thyroxine-binding Globulin (TBG) Inhibition Assay, Great Lakes Toxicology and Ecology Division (GLTED) Lab (AID 2284343);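 also: active chemicals lower fluorescence versus DMSO baseline by displacing probe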
# Details: not given
# Outline: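 Human thyroxine-binding globulin was exposed to each chemical for 2 hours, during which the ANSA probe could be displaced. Fluorescence was then measured at 380/475 nm, and loss of signal was analysed relative to DMSO.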
row,SMILES,AC50
1,O=C(O)c1[nH]n(-c2ccc(S(=O)(=O)O)cc2)c(=O)c1N=Nc1ccc(S(=O)(=O)O)cc1,27.1 µM (active)
2,CCCCCCC(C=O)=Cc1ccccc1,21.5 µM (active)
3,CC(=O)CC(c1ccccc1)c1c(O)c2ccccc2oc1=O (centres undefined),37.9 µM (active)
4,Cc1ccc(C(C)(C)C)c(O)c1,26.7 µM (active)
5,CCCCCCCCCCCCCCOS(=O)(=O)O,27.7 µM (active)
6,S=c1[nH]c2ccccc2s1,36.4 µM (active)
7,O=Cc1ccccc1C=O,8.72 µM (active)
8,O=C(Oc1ccccc1)c1cccc(C(=O)Oc2ccccc2)c1,9.91 µM (active)
9,O=C1OC(c2ccc(O)cc2)(c2ccc(O)cc2)c2ccccc21,3.3 µM (active)
10,CCCCc1nc2cccnc2n1Cc1ccc(-c2ccccc2-c2nnn[nH]2)cc1,33.7 µM (active)
11,O=C1c2c(O)cccc2Cc2cccc(O)c21,41.1 µM (active)
12,Cc1cc(Cc2ccc(N)c(C)c2)ccc1N,24 µM (active)
13,O=C1NC(=O)C(c2ccccc2)(c2ccccc2)N1,17.4 µM (active)
14,Cc1c(C)c2c(c(C)c1O)CCC(C)(COc1ccc(CC3SC(=O)NC3=O)cc1)O2 (centres undefined),8.3 µM (active)
15,CCC(C)N(C)C(=O)c1cc2ccccc2c(-c2ccccc2Cl)n1 (centres undefined),38.1 µM (active)
